We go through 11 compounds from PubChem BioAssay.

Assay [1] in a line: compounds altering circadian rhythm period length – cell-based, LOPAC library, luminescence reporter (AID 2774).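 Further: values are relative to mean of DMSO wells on each plate.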 The settings on record: circadian reporter cells, at 7 µM, actives lie on both sides.
Assay [2] concerns Hepatitis C virus NS3 helicase. Nature of the assay: blockers of NS3h binding to ssDNA – biochemical, fluorescence polarization, LOPAC1280 library, primary screen (AID 687035; in the data active means inhibition above about 37%). The note with it: Purified HCV NS3 helicase, Cy5-dT15 ssDNA binding fluorescence polarization; stronger effect = higher value; concentration not given here. A general note: Polarisation of emitted light reports the rotation of a fluorescent probe.

The nature of assay [3]: compounds altering Cy5-DNA-NS3h complex signal – biochemical, LOPAC1280, artefact control for HCV NS3 helicase inhibitor project (AID 687037). The settings on record: Cy5-DNA-NS3h complex fluorescence interference counterscreen. (In general: A counterscreen serves to expose hits that act by an unwanted route or on another target.)
Assay [4] can be described thus: viability loss with induced miR-34 in A549 – imaging, A549 dox-inducible miR-34, nuclei and caspase counts, primary screen (AID 1347080;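 active means compounds whose cell count with miR-34 switched on is under 0.7 times the count with it off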). The settings on record: A549 miR-34 inducible, Hoechst nuclei count, 48 h.
A short description of assay [5]: blockers of cellular phospholipid synthesis – cell-based, LOPAC library, screen 4, primary screen (AID 1347384). The settings on record: animal cells, phospholipid biosynthesis inhibition screen; at 10 µM.
Assay [6] is described as follows: galactose survival enhancers in mitochondrial complex I cybrids – cell-based, galactose medium, ATP luminescence, primary screen (AID 1645843;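 active means z-score of at least 1.8 in each of two replicates, scored against plate mean and spread of sample wells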;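 further: positive z means more ATP and so rescue of galactose-driven cybrid death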). The note with it: complex I mutant cybrid cells, 72 h, stronger effect = higher value.
The mark [7] stands for this setting: stronger effect = lower value, cell number ratio, induced over uninduced.
The mark [8] stands for this setting: measured here: relative caspase fold change +Dox/-Dox.
Where [9] appears, read: measured here: total cells with miR-34 induction, stronger effect = lower value.
Where [10] appears, read: measured here: total cells without miR-34 induction.

Activity calls are given as the source filed them. Unless noted, how the calls were made is not given here.

Regarding `O=Nc1ccc2oc(=O)ccc2c1`, in assay [1], the period change was -0.05 h (inactive). In assay [2], the inhibition was -2% (inactive). Besides, the fluorescence ratio (interference) in assay [3] is 1 (inactive). For the same compound, the fold change in assay [4] (setting [7]) was 1.06 (inactive); in assay [4] (setting [8]), 0.992. Also, the cell count in assay [4] (setting [9]) was found to be 10200; in assay [4] (setting [10]) it was 9600. In assay [5], the compound was classed as inactive. In addition, in assay [6], the z-score is -1.25 (inactive).

As to `O=C(c1cc(O)c(O)c([N+](=O)[O-])c1)c1ccccc1F`, the period change in assay [1] was 0.055 h (inactive). Moreover, the inhibition in assay [2] was 5% (inactive). Further, the fluorescence ratio (interference) in assay [3] is 0.9 (inactive). Further, the fold change was 1.18 (inactive) in assay [4] (setting [7]) and 1.45 in assay [4] (setting [8]). Also, the cell count turned out to be 7010 in assay [4] (setting [9]) and 5940 in assay [4] (setting [10]). In assay [5], the call was inactive. Further, the z-score in assay [6] was -0.165 (inactive).

Take `CCCCOC(=O)NS(=O)(=O)c1sc(CC(C)C)cc1-c1ccc(Cn2c(CC)nc3c(C)cc(C)nc32)cc1`: in assay [1], the period change was -0.005 h (inactive). For the same compound, the inhibition in assay [2] is -1% (inactive). Moreover, in assay [3], the fluorescence ratio (interference) was 1 (inactive). Also, the fold change in assay [4] (setting [7]) is 0.772 (inactive); in assay [4] (setting [8]), 0.69. The cell count in assay [4] (setting [9]) is 4700; in assay [4] (setting [10]), 6080. Further, the outcome in assay [5] was inactive. The z-score in assay [6] was -1.28 (inactive).

Consider `Oc1ccccc1O`, for which the period change in assay [1] is -0.735 h (inactive). The inhibition in assay [2] was -1% (inactive). Moreover, in assay [3], the fluorescence ratio (interference) was 1 (inactive). Moreover, the fold change in assay [4] (setting [7]) was 1.03 (inactive); in assay [4] (setting [8]), 1.8. In addition, the cell count came out at 7780 in assay [4] (setting [9]) and 7580 in assay [4] (setting [10]). In assay [5], the compound was classed as inactive. Besides, the z-score in assay [6] is -1.42 (inactive).

On to `COc1cccc(C(=O)NCCN2CCN(c3ccc(Cl)cc3)CC2)c1`, for which the period change in assay [1] is -0.035 h (inactive). The inhibition in assay [2] was 0% (inactive). For the same compound, the fluorescence ratio (interference) in assay [3] was 1 (inactive). Further, the fold change in assay [4] (setting [7]) is 1.02 (inactive); in assay [4] (setting [8]), 1.92. Also, the cell count was found to be 9900 in assay [4] (setting [9]) and 9720 in assay [4] (setting [10]). Further, the result in assay [5] was inactive. The z-score in assay [6] is -0.845 (inactive).

Take `Nc1c(S(=O)(=O)O)cc(Nc2ccc(Nc3nc(Cl)nc(Nc4ccc(S(=O)(=O)O)cc4)n3)c(S(=O)(=O)O)c2)c2c1C(=O)c1ccccc1C2=O`: the period change in assay [1] was 0.105 h (inactive). Moreover, the inhibition in assay [2] was 86% (active). The fluorescence ratio (interference) in assay [3] was 0.7 (active). Further, the fold change in assay [4] (setting [7]) is 1.07 (inactive); in assay [4] (setting [8]), 0.889. Further, the results for the cell count in assay [4] (setting [9]) and in assay [4] (setting [10]) were 9580 and 8990, respectively. The result in assay [5] was inactive. Further, in assay [6], the z-score was 4.81 (active).

`CC(=O)[C@H]1CCC2C3CC=C4C[C@@H](OS(=O)(=O)O)CC[C@]4(C)C3CC[C@@]21C` (some centres undefined): the period change in assay [1] was 0.02 h (inactive). The inhibition in assay [2] was 1% (inactive). The fluorescence ratio (interference) in assay [3] was 1 (inactive). The fold change was 0.987 (inactive) in assay [4] (setting [7]) and 1.53 in assay [4] (setting [8]). The cell count in assay [4] (setting [9]) was 10100; in assay [4] (setting [10]), 10300. Further, the compound was called inactive in assay [5]. The z-score in assay [6] is 2.2 (active).

Take `NCC(O)C1CCCCCCC1` (centres undefined): the period change in assay [1] is -0.04 h (inactive). Further, the inhibition in assay [2] is -3% (inactive). In addition, in assay [3], the fluorescence ratio (interference) was 1 (inactive). Further, the fold change is 0.963 (inactive) in assay [4] (setting [7]) and 1.08 in assay [4] (setting [8]). For the same compound, the cell count stood at 9960 in assay [4] (setting [9]) and 10300 in assay [4] (setting [10]). Moreover, the compound was classed as inactive in assay [5]. The z-score in assay [6] was 0.085 (inactive).

On to `NO`, for which, in assay [1], the period change is -0.195 h (inactive). The inhibition in assay [2] was 1% (inactive). Further, in assay [3], the fluorescence ratio (interference) is 1 (inactive). Also, the figures for the fold change in assay [4] (setting [7]) and in assay [4] (setting [8]) were 1.15 (inactive) and 1.06, respectively. Besides, the cell count in assay [4] (setting [9]) stood at 10000; in assay [4] (setting [10]), 8720. The result in assay [5] was inactive. Moreover, the z-score in assay [6] is 0.49 (inactive).

Consider `CC(=O)SC1CC2=CC(=O)CC[C@]2(C)C2CC[C@@]3(C)C(CC[C@@]34CCC(=O)O4)C12` (some centres undefined), for which the period change in assay [1] is 0.045 h (inactive). Besides, the inhibition in assay [2] was -4% (inactive). Also, in assay [3], the fluorescence ratio (interference) is 1 (inactive). Also, the fold change in assay [4] (setting [7]) was 1.07 (inactive); in assay [4] (setting [8]) it was 1.82. The cell count was determined as 7810 in assay [4] (setting [9]) and 7280 in assay [4] (setting [10]). Also, the outcome in assay [5] was inactive. The z-score in assay [6] is 1.24 (inactive).

As to `CNc1ncnc2c1ncn2[C@@H]1O[C@H](CO)[C@H](O)C1O` (some centres undefined), the period change in assay [1] was -0.015 h (inactive). In addition, the inhibition in assay [2] was -2% (inactive). Further, the fluorescence ratio (interference) in assay [3] was 1 (inactive). Also, the fold change in assay [4] (setting [7]) is 1.08 (inactive); in assay [4] (setting [8]), 1.05. Further, the cell count came to 10300 in assay [4] (setting [9]) and 9460 in assay [4] (setting [10]). The compound was called inactive in assay [5]. Besides, the z-score in assay [6] is 0.765 (inactive).

Broadly, the inhibition is the change of the read-out against control, counted positive when it falls.
